Screening results: PubChem BioAssay, Sanford-Burnham Center for Chemical Genomics
CYP2C19 act = activators of human cytochrome P450 2C19. 96,000 tested, under 10 active. recombinant CYP2C19, luciferin-H EGE luminescence; hits give high values; 0 = fully inhibited enzyme, 1 = untreated enzyme. P33261. activation factor at 5 µM. AID 1025;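 active = activation factor of at least 2 at 5 µM in the primary screen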;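 note: 0 = wells with 2.5 mM tranylcypromine and 1 = vehicle-only wells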
CYP2C9 inh = inhibitors of human CYP2C9; inhibition, % at 5 µM; actives 20% (n = 96,000); CYP2C9 Supersomes, luciferin-H conversion, luminescence;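 active = blocking of liver enzyme CYP2C9 beyond about 50% at 5 µM, limit read from the data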
Target sequence (P11712 whole entry, looked up): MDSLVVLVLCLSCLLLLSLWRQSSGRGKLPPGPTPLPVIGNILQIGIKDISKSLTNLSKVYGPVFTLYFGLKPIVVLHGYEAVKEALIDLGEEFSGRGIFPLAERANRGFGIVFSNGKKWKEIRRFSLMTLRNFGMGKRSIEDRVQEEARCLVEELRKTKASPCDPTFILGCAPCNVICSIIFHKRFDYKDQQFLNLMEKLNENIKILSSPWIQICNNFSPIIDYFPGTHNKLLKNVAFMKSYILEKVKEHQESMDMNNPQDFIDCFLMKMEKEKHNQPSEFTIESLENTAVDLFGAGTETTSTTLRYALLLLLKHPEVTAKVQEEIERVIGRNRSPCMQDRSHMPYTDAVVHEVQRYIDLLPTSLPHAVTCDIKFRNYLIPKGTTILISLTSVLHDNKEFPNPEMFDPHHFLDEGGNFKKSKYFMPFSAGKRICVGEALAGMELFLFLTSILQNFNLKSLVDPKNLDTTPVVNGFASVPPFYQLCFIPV
CYP2C19 inh = blocks human cytochrome P450 2C19 | actives 21% (n = 96,000) | P33261 | inhibition, % at 5 µM | CYP2C19 Supersomes, luciferin-H EGE luminescence, 30 min | AID 778;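 active = CYP2C19 inhibition above a set limit at 5 µM in the primary screen, cut at about 50% in these data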;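 note: plate controls were negative control wells for no effect and 2.5 mM tranylcypromine positive control for full effect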
CYP2C9 act = CYP2C9 (human) activation | recombinant CYP2C9, luciferin-H conversion, luminescence; hits give high values; factor 1 = untreated enzyme, 0 = blocked | P11712 | actives 1.4% (n = 96,000) | AID 1024 | activation factor at 5 µM;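 active = activation factor of 2 or more for CYP2C9 at a 5 µM dose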;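 note: 0 = sulfaphenazole-blocked wells and 1 = vehicle-only wells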
Mac1 fbg inh = blocks human CD11b/CD18 adhesion to fibrinogen; K562 CD11b/CD18 adhesion to fibrinogen, ATPlite luminescence; Mn2+ added to activate the integrin; inhibition, % at 10 µM; actives 0.54% (n = 93,000);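 active = primary inhibition of 50% or more at 10 µM, then 40% or more on retest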
Mac1 fbg enh = increases human CD11b/CD18 adhesion to fibrinogen; P05107+P11215; K562 CD11b/CD18 adhesion to fibrinogen, ATPlite luminescence; activation, % at 10 µM; actives 0.07% (n = 93,000); AID 1499;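 active = 10 µM primary screen giving 50% or more activity, confirmed by 40% or more on retest at that dose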
Active calls of the source: *; . = no result given. The list is not random: actives were taken first. Their share in the collection is about 28%.

SMILES | CYP2C19 act | CYP2C9 inh | CYP2C19 inh | CYP2C9 act | Mac1 fbg inh | Mac1 fbg enh
CN1C(=O)C(O)(C2COC(C)(C)CC2=O)c2ccccc21 (centres undefined) | 1.1 | -20 | -14 | 1.2 | 3 | -4
O=C(CSc1nnc(CNc2cccc(Cl)c2)o1)OC1CCCCC1 | 0.7 | 39 | 29 | 0.6 | . | .
CN(C(=O)CSc1nnc(-c2ccccc2)c(-c2ccccc2)n1)C1CCS(=O)(=O)C1 (centres undefined) | . | . | . | . | 14 | 3
Cc1ccc2c(CC(=O)N3CCN(S(=O)(=O)c4cccs4)CC3)coc2c1 | 0.1 | 80* | 92* | 0.2 | 10 | -2
O=C(O)C1CC(c2ccccc2F)=NO1 (centres undefined) | 1 | -1 | 1 | 1 | -1 | -1
COC(=O)C(C)N(C(=O)c1ccc(C(=O)c2ccccc2)cc1)c1c(C)cccc1C (centres undefined) | 0.1 | 98* | 94* | 0 | -2 | -2
Cn1c(NC(=O)c2ccccc2)c(-c2cccs2)c(=O)c2ccccc21 | 1.1 | 84* | -15 | 0.2 | 3 | 8
COc1ccc(C(=O)OCC(=O)Nc2ccc(F)c(F)c2)cc1OC | 0.4 | 29 | 58* | 0.7 | -24 | -2
CC1CCCCN1c1nnc(NC(=O)c2cc(-c3ccc(Br)cc3)on2)s1 (centres undefined) | 0.8 | 62* | 16 | 0.4 | 61 | 9
CCOC(=O)c1nn(-c2ccc(F)cc2)c2c1CC/C2=C/c1ccccc1 | . | . | . | . | -2 | 13
CCSc1nnc(CCNC(=O)OC(C)(C)C)o1 | 1.1 | 12 | -11 | 0.9 | -10 | 2
COc1cc2c(cc1OC)-c1nc3ccccc3c(=O)n1C(C)(C)C2 | 0.7 | 56* | 26 | 0.4 | -9 | -2
Cc1ccc(NC(=O)C2(NC(=O)c3cccc(N4C(=O)CSC4c4ccccc4)c3)CCCCC2)cc1 (centres undefined) | 1 | 84* | 4 | 0.2 | -3 | 5
O=C(c1cccs1)N1CCOCC1 | 1.1 | 2 | -5 | 1 | -5 | -2
CC1CCCCC1NC(=O)c1ccc(CNc2c(N3CCCC3)c(=O)c2=O)cc1 (centres undefined) | 1.1 | 5 | -7 | 1 | -3 | 4
CC1(C)CC(=O)C(C=Nc2ccc(O)cc2)=C(O)C1 | 1 | -68 | -2 | 1.7 | -8 | -2
CCCCCCN1C=CC(=C/C=C(\C#N)C(=O)OCC)C=C1 | 0.7 | 60* | 28 | 0.4 | . | .
Nn1c(SCC(=O)NC2CCCCC2)nnc1-c1ccccc1 | 0.7 | -10 | 31 | 1.1 | -10 | -2
O=C(NCc1ccc(Cl)cc1)c1ccccc1Oc1ccccc1 | 0.7 | 54* | 32 | 0.5 | 14 | -1
CCN1C(=O)/C(=C\c2cn(CCC#N)nc2-c2ccc(F)cc2)SC1=S | . | . | . | . | 0 | 15
O=C(NCc1cccs1)C1CCCN(c2nc3ccccc3o2)C1 (centres undefined) | 0.6 | 13 | 39 | 0.9 | . | .
CC(C)N(C(=O)C(=O)c1cccn1-c1ccccc1C#N)C(C)C | 0.5 | 27 | 54* | 0.7 | -3 | 0
CC(=O)Nc1ccc([N+](=O)[O-])cn1 | 1 | -23 | 3 | 1.2 | . | .
Cc1ccc(C(=O)N(Cc2nc(-c3ccc(C)cc3)no2)C(C)C)cc1 | 0.9 | 6 | 12 | 0.9 | -3 | 1
COc1ccc(C2CN=NC23CCCc2ccccc2C3=O)cc1 (centres undefined) | 0.4 | 48 | 59* | 0.5 | 25 | -3
SMILES | CYP2C19 act | CYP2C9 inh | CYP2C19 inh | CYP2C9 act | Mac1 fbg inh | Mac1 fbg enh
COCC(=O)N(C)c1nnc(-c2cnc(C)cn2)s1 | 1 | 7 | 1 | 0.9 | 0 | 1
O=C(Nc1cccc(OC(F)(F)F)c1)c1ccc(Br)o1 | 0.1 | 16 | 89* | 0.8 | 20 | 0
O=C(NCc1ccccn1)C1CC(c2ccc(Cl)c(Cl)c2)=NO1 (centres undefined) | 0.8 | -6 | 24 | 1.1 | 13 | 4
Cc1cc(NC(=O)C(C)Oc2ccc(Cl)cc2Cl)n(-c2ccccc2)n1 (centres undefined) | 0.3 | 63* | 75* | 0.4 | -8 | 8
COc1ccc(-c2ccc(C#N)c(SCC(=O)Nc3sc4c(c3C#N)CCC4)n2)cc1OC | 0.6 | 98* | 42 | 0 | -35 | 42
c1nc(NCCN2CCOCC2)c2c3c(sc2n1)CCCCC3 | 0.5 | 44 | 47 | 0.6 | 5 | 1
Cc1ccc(NS(=O)(=O)c2cc(C(=O)NCCSc3ccc(C)cc3)ccc2C)cc1 | 0.3 | 78* | 67* | 0.2 | . | .
COc1ccc(-c2nnn(CC(=O)Nc3sc4c(c3C#N)CCCC4)n2)cc1 | 0.8 | 54* | 18 | 0.5 | -19 | 53
COc1ccc(-n2c(C)cc(C(=O)Cn3nnc4ccccc4c3=O)c2C)cc1 | 0.4 | 83* | 60* | 0.2 | 0 | 3
CC1CCN(C(=O)Cn2cc3c(n2)CCCC3)CC1 | 0.4 | 15 | 55* | 0.9 | 5 | 2
CC(=O)N(CCN(C(C)=O)c1ccccc1)c1ccccc1 | 0.3 | -21 | 73* | 1.2 | 6 | -5
CC(=O)Nc1c(C(=O)N2CCOCC2)cnn1-c1ccc(C)c(C)c1 | 0.9 | -4 | 9 | 1 | . | .
CCCCC(=O)N(CCOC)c1nnc(-c2ccc(OC)cc2)s1 | 0.8 | 1 | 16 | 1 | -10 | -3
O=C(COc1ccccc1)Nn1cnc2ccccc21 | 1.1 | -1 | -12 | 1 | -15 | -1
COc1ccc(Cn2c(CCC(=O)Nc3ccc(CC#N)cc3)nc3cccnc32)cc1 | 1 | 12 | 4 | 0.9 | -4 | -2
Cc1ccc(C(c2nnnn2C(C)(C)C)N(Cc2ccco2)Cc2cccs2)cc1 (centres undefined) | 0.8 | 76* | 24 | 0.2 | 0 | 0
COc1ccc2c(c1)c(=O)oc1cc(OCC(=O)N3CCC(C)CC3)ccc12 | 0 | 48 | 99* | 0.5 | 19 | -2
CN1C(=C2C(=O)OC(C)(C)OC2=O)Sc2ccccc21 | 0.8 | -11 | 17 | 1.1 | . | .
CCOC(=O)c1c(/N=C/N(C)C)sc(C(=O)OC)c1C | 0.2 | 50 | 78* | 0.5 | 0 | 0
CCCCNC(=O)Oc1cccc(N2CCCC2=O)c1 | 1 | -15 | 2 | 1.2 | -12 | -3
O=C(NC1CC1)c1cc(=O)c2ccccc2o1 | 0.9 | 2 | 13 | 1 | . | .
CCc1nnc(NC(=O)[C@@H]2CCCN2S(=O)(=O)c2ccc3c(c2)OCCO3)s1 | 0.8 | 45 | 16 | 0.6 | -8 | -5
CCn1c(=O)c2c3c(sc2n(C)c1=O)CCC3 | 1 | 2 | 1 | 1 | 7 | 4
CC1=C(C(=O)OC2CCCCC2)C(c2ccc(C)o2)C2=C(CCCC2=O)N1 (centres undefined) | 0.6 | 60* | 42 | 0.4 | 29 | 14
c1ccc(Cn2nnc3c(N4CCCCCC4)ncnc32)cc1 | 0.6 | 71* | 36 | 0.3 | 3 | 0
